Source: PubChem BioAssay AID1159580 (chemical genetic matrix, 2015)
Screen size: about 5,500 compounds; about 2,000 (36%) were called active. Roughly 18% stayed inconclusive and do not appear here. Rule as the data show it: active = normalized growth mostly below about 0.91 (no sharp cut-off); inconclusive = no clear call, values can overlap the other calls; inactive = mostly above about 0.92. Some of the results follow.

Assay: chemical genetic growth profiling, strain panel (AID 1159580);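 also: tested at 20 µM; growth read once vehicle control cultures reached saturation at 30 °C; 1 = growth at the plate median or of vehicle wells; lower values mean less growth of the strain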
Settings: S. cerevisiae deletion strains, growth OD
[1] = locus YHR030C, strain SLT2, stronger effect = lower value
[2] = locus YHR079C, strain IRE1, stronger effect = lower value
[3] = locus YJL095W, strain BCK1, stronger effect = lower value
[4] = locus YJR066W, strain TOR1, stronger effect = lower value
[5] = locus YLR113W, strain HOG1, stronger effect = lower value
[6] = locus YNL183C, strain NPR1, stronger effect = lower value
[7] = locus YOR231W, strain MKK1, stronger effect = lower value
[8] = locus YPL256C, strain CLN2, stronger effect = lower value

Measured: normalized growth

Cc1cccc(C#Cc2ccccc2)n1
inactive: locus YAL040C, strain CLN3, stronger effect = lower value 0.997 | locus YCL061C, strain MRC1 (second series), stronger effect = lower value 0.968 | locus YDR363W, strain ESC2, stronger effect = lower value 1.05 | locus YER002W, strain NOP16, stronger effect = lower value 0.986 | locus YGR078C, strain PAC10, stronger effect = lower value 0.978 | locus YMR263W, strain SAP30, stronger effect = lower value 0.993 | locus YMR307W, strain GAS1, stronger effect = lower value 0.919 | locus YNL128W, strain TEP1, stronger effect = lower value 0.992 | locus YNL175C, strain NOP13, stronger effect = lower value 0.977 | locus YNL197C, strain WHI3, stronger effect = lower value 1 | locus YNL224C, strain SQS1, stronger effect = lower value 1 | locus YNL322C, strain KRE1, stronger effect = lower value 0.976 | locus YOR083W, strain WHI5 (second series), stronger effect = lower value 0.918

CC(C)(CO)C(O)C(=O)NCCCO (stereo unspecified)
inactive: locus YAL021C, strain ccr4, stronger effect = lower value 1 | locus YAL026C, strain drs2, stronger effect = lower value 1.02 | locus YAL030W, strain snc1, stronger effect = lower value 1.02 | locus YBL061C, strain skt5, stronger effect = lower value 1.02 | locus YBR009C, strain hhf1, stronger effect = lower value 1.03 | locus YBR023C, strain chs3, stronger effect = lower value 1.03 | locus YBR171W, strain sec66, stronger effect = lower value 1.03 | locus YBR231C, strain swc5, stronger effect = lower value 1.02 | locus YBR279W, strain paf1, stronger effect = lower value 1.01 | locus YCL011C, strain gbp2, stronger effect = lower value 1.02 | locus YCL016C, strain dcc1, stronger effect = lower value 1.02 | locus YCL061C, strain MRC1, stronger effect = lower value 1.01 | locus YCL069W, strain vba3, stronger effect = lower value 1.01 | locus YCR088W, strain abp1, stronger effect = lower value 1.01 | locus YDL005C, strain med2, stronger effect = lower value 1.01 | locus YDL040C, strain nat1, stronger effect = lower value 1.01 | locus YDR001C, strain nth1, stronger effect = lower value 1.02 | locus YDR069C, strain doa4, stronger effect = lower value 1.02 | locus YDR137W, strain rgp1, stronger effect = lower value 1.03 | locus YDR159W, strain sac3, stronger effect = lower value 1.03 | locus YDR195W, strain ref2 1.01 | locus YDR297W, strain sur2, stronger effect = lower value 1.01 | locus YDR334W, strain swr1, stronger effect = lower value 1.01 | locus YDR335W, strain msn5, stronger effect = lower value 1.01 | locus YDR392W, strain spt3, stronger effect = lower value 1.02 | locus YEL003W, strain gim4, stronger effect = lower value 1.02 | locus YEL037C, strain rad23, stronger effect = lower value 1.01 | locus YEL061C, strain CIN8 (second series), stronger effect = lower value 1.02 | locus YER015W, strain faa2, stronger effect = lower value 1.01 | locus YER016W, strain bim1, stronger effect = lower value 1.02 | locus YER111C, strain swi4, stronger effect = lower value 1.01 | locus YER155C, strain BEM2 (second series), stronger effect = lower value 1.04 | locus YFR010W, strain ubp6, stronger effect = lower value 1.01 | locus YGL167C, strain pmr1, stronger effect = lower value 1.03 | locus YGL173C, strain kem1, stronger effect = lower value 1.02 | locus YGL227W, strain vid30, stronger effect = lower value 1.02 | locus YGL240W, strain doc1, stronger effect = lower value 1.02 | locus YGL253W, strain hxk2, stronger effect = lower value 1.02 | locus YHR013C, strain ard1, stronger effect = lower value 1.03 | locus YHR027C, strain rpn1, stronger effect = lower value 1.02 | [1] 1.02 | [2] 1.01 | locus YHR142W, strain chs7, stronger effect = lower value 1.01 | locus YJL092W, strain hpr5, stronger effect = lower value 1.01 | locus YJL095W, strain BCK1 (second series), stronger effect = lower value 1.01 | [3] 0.995 | locus YJL115W, strain asf1, stronger effect = lower value 1.02 | locus YJL129C, strain trk1, stronger effect = lower value 1.02 | locus YJL154C, strain vps35, stronger effect = lower value 1.01 | locus YJL164C, strain tpk1, stronger effect = lower value 1.02 | locus YJL166W, strain qcr8, stronger effect = lower value 1.02 | locus YJL187C, strain SWE1, stronger effect = lower value 1.01 | [4] 0.964 | locus YKL160W, strain elf1, stronger effect = lower value 1.01 | locus YKR026C, strain gcn3, stronger effect = lower value 0.994 | locus YKR091W, strain srl3, stronger effect = lower value 1.01 | locus YLL001W, strain dnm1, stronger effect = lower value 1.02 | locus YLL026W, stronger effect = lower value 1.02 | locus YLL041C, strain sdh2, stronger effect = lower value 1.02 | locus YLR027C, strain aat2, stronger effect = lower value 1.02 | [5] 0.985 | locus YLR221C, strain rsa3, stronger effect = lower value 1.01 | locus YLR258W, strain gsy2, stronger effect = lower value 1.02 | locus YLR262C, strain YPT6 (second series), stronger effect = lower value 1.02 | locus YLR320W, strain mms22, stronger effect = lower value 1.02 | locus YLR342W, strain FKS1, stronger effect = lower value 1.01 | locus YLR357W, strain rsc2, stronger effect = lower value 1.04 | locus YLR370C, strain arc18, stronger effect = lower value 1.02 | locus YLR384C, strain iki3, stronger effect = lower value 1.02 | locus YML120C, strain ndi1, stronger effect = lower value 1.01 | locus YMR058W, strain fet3, stronger effect = lower value 1.01 | locus YMR125W, strain sto1, stronger effect = lower value 1.03 | locus YMR129W, stronger effect = lower value 1.01 | locus YMR205C, strain PFK2, stronger effect = lower value 1.03 | locus YMR231W, strain pep5, stronger effect = lower value 1.01 | locus YNL071W, strain lat1, stronger effect = lower value 1.02 | [6] 0.954 | locus YNL209W, strain ssb2, stronger effect = lower value 1.01 | locus YNL248C, strain rpa49, stronger effect = lower value 0.992 | locus YNL322C, strain KRE1 (second series), stronger effect = lower value 1.01 | locus YNR049C, strain mso1, stronger effect = lower value 1.01 | locus YOR001W, strain rrp6, stronger effect = lower value 1 | locus YOR070C, strain gyp1, stronger effect = lower value 1.01 | locus YOR080W, strain dia2, stronger effect = lower value 1.02 | locus YOR083W, strain WHI5, stronger effect = lower value 1 | locus YOR106W, strain vam3, stronger effect = lower value 1 | [7] 1.01 | locus YOR265W, strain rbl2, stronger effect = lower value 1.01 | locus YOR270C, strain vph1, stronger effect = lower value 1.03 | locus YOR290C, strain snf2, stronger effect = lower value 1.03 | locus YPL051W, strain arl3, stronger effect = lower value 1.03 | locus YPL078C, strain atp4, stronger effect = lower value 1.01 | locus YPL106C, strain sse1, stronger effect = lower value 1 | locus YPL240C, strain hsp82, stronger effect = lower value 1.01 | [8] 0.994

C=C1CC[C@H](O)C/C1=C/C=C1\CCCC2(C)C1CCC2C(C)CCCC(C)C (stereo partly specified)
active: [5] 0.843
inactive: [1] 0.874 | [2] 0.925 | [3] 0.893 | [4] 0.943 | [6] 0.915 | [7] 0.896 | [8] 0.846
